Assay results reported in the supplement of paper PMC3342239.
Counter-ions that a name gives are not always drawn.

Test system: Saccharomyces cerevisiae
Test: fraction of cells in G1 phase (DNA content, flow cytometry); higher = more cells with unreplicated DNA (G1 delay)
Details: temperature: 30 C; YPD; BY4741 PDR5+ SNQ2+; drug added to: actively dividing cells; 4.33 h
Procedure: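 S. cerevisiae cultures in YPD at 30°C were treated with each drug of the Enzo FDA-approved library at 20 µg/ml (final µM given per drug). Cells were fixed after 6–7 h (S1) or 6 h (S2), or after 4.33 h for BY4741 (S3), then stained with SYTOX Green. %G1 is the Dean-Jett-Fox G1 peak area divided by the G1+G2/M peak areas, written as a fraction and averaged over at least two independent experiments. DMSO reference: mean ~0.49; >0.60 is called High G1 and <0.3876 Low G1. Scale: lower means mitotic delay.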

Row | SMILES | fraction of cells in G1 phase
1 | CC(C)COCC(CN(Cc1ccccc1)c1ccccc1)N1CCCC1 (stereo not given) [Bepridil] (48.4262 µM) | 0.391
2 | CC(=O)OCC1OC([S-])C(OC(C)=O)C(OC(C)=O)C1OC(C)=O.CC[PH+](CC)CC.[Au+] (stereo not given) [Auranofin] (29.4771 µM) | 0.52
3 | CC(=O)N1CCN(c2ccc(OCC3COC(Cn4ccnc4)(c4ccc(Cl)cc4Cl)O3)cc2)CC1 (stereo not given) [Ketoconazole] (37.6334 µM) | 0.507

Same assay, conditions: temperature: 30 C; YPD; JTY2953 pdr5 snq2 (sensitized); drug added to: actively dividing cells; 6 h

Row | SMILES | fraction of cells in G1 phase
4 | CC(C)COCC(CN(Cc1ccccc1)c1ccccc1)N1CCCC1 (stereo not given) [Bepridil] (48.4262 µM) | 0.637
5 | COc1ccc(-c2cc(=S)ss2)cc1 [Anethole-trithione (anetholtrithion)] (83.2062 µM) | 0.486
6 | CC[C@H](c1ccc(O)cc1)[C@@H](CC)c1ccc(O)cc1 [Hexestrol] (73.9714 µM) | 0.481
7 | CCN(CC)C(=S)SSC(=S)N(CC)CC [Disulfiram] (67.4445 µM) | 0.466
8 | COc1cccc2c1C(=O)c1c(O)c3c(c(O)c1C2=O)C[C@@](O)(C(=O)CO)C[C@@H]3O[C@H]1C[C@H](N)[C@H](O)[C@H](C)O1 [Doxorubicin HCl] (34.4828 µM) | 0.618
9 | Cc1ccc(-c2cc(C(F)(F)F)nn2-c2ccc(S(N)(=O)=O)cc2)cc1 [Celecoxib] (52.4412 µM) | 0.299
10 | CC(=O)OCC1OC([S-])C(OC(C)=O)C(OC(C)=O)C1OC(C)=O.CC[PH+](CC)CC.[Au+] (stereo not given) [Auranofin] (29.4771 µM) | 0.959
11 | CN1CCN(CCCN2c3ccccc3Sc3ccc(C(F)(F)F)cc32)CC1 [Trifluoperazine 2HCl] (41.632 µM) | 0.295
12 | CC(=O)N1CCN(c2ccc(OCC3COC(Cn4ccnc4)(c4ccc(Cl)cc4Cl)O3)cc2)CC1 (stereo not given) [Ketoconazole] (37.6334 µM) | 0.84

Same assay, conditions: temperature: 30 C; YPD; JTY2953 pdr5 snq2 (sensitized); drug added to: cultures diluted from stationary phase; 6-7 h

Row | SMILES | fraction of cells in G1 phase
13 | CCOC(=O)[C@H](CCc1ccccc1)N[C@@H](C)C(=O)N1[C@H](C(=O)O)C[C@@H]2CCC[C@@H]21 [Ramipril] (48.0167 µM) | 0.482
14 | C/N=C(/NC#N)NCCSCc1csc(NC(=N)N)n1 [Tiotidine] (64.0163 µM) | 0.478
15 | C[C@]12C[C@H](O)[C@H]3[C@@H](CCC4=CC(=O)CC[C@@]43C)[C@@H]1CC[C@@H]2C(=O)CO [Corticosterone] (57.7249 µM) | 0.512
16 | CC(C)COCC(CN(Cc1ccccc1)c1ccccc1)N1CCCC1 (stereo not given) [Bepridil] (48.4262 µM) | 0.601
17 | O=C(CCCN1CCC(O)(c2cccc(C(F)(F)F)c2)CC1)c1ccc(F)cc1 [Trifluperidol 2HCl] (48.8487 µM) | 0.563
18 | CN1[C@@H](CC(=O)c2ccccc2)CCC[C@H]1C[C@H](O)c1ccccc1 [Lobeline] (59.2652 µM) | 0.525
19 | C[C@H]1C[C@H]2[C@@H]3CCC4=CC(=O)C=C[C@]4(C)[C@@]3(F)[C@@H](O)C[C@]2(C)[C@@]1(O)C(=O)CO [Betamethasone] (39.6353 µM) | 0.508
20 | Cc1ccccc1C(OCCN(C)C)c1ccccc1 (stereo not given) [Orphenadrine citrate] (43.3369 µM) | 0.522
21 | COc1ccc(-c2cc(=S)ss2)cc1 [Anethole-trithione (anetholtrithion)] (83.2062 µM) | 0.735
22 | CC[C@@]1(O)C(=O)OCc2c1cc1n(c2=O)Cc2cc3c(CN(C)C)c(O)ccc3nc2-1 [Topotecan] (47.4544 µM) | 0.481
23 | CC[C@H](c1ccc(O)cc1)[C@@H](CC)c1ccc(O)cc1 [Hexestrol] (73.9714 µM) | 0.895
24 | CCN(CC)C(=S)SSC(=S)N(CC)CC [Disulfiram] (67.4445 µM) | 0.876
25 | CCC[S+]([O-])c1ccc2[nH]c(NC(=O)OC)nc2c1 (stereo not given) [Ricobendazole] (71.0895 µM) | 0.485
26 | CCN[C@H]1C[C@H](C)S(=O)(=O)c2sc(S(N)(=O)=O)cc21 [Dorzolamide] (61.6443 µM) | 0.499
27 | CC(C)(C)NC(=O)[C@H]1CC[C@H]2[C@@H]3CC[C@H]4NC(=O)C=C[C@]4(C)[C@H]3CC[C@]12C [Finasteride] (53.6833 µM) | 0.558
28 | COc1cccc2c1C(=O)c1c(O)c3c(c(O)c1C2=O)C[C@@](O)(C(=O)CO)C[C@@H]3O[C@H]1C[C@H](N)[C@H](O)[C@H](C)O1 [Doxorubicin HCl] (34.4828 µM) | 0.64
29 | Nc1nc2c(ncn2COC(CO)CO)c(=O)[nH]1 [Ganciclovir] (78.3591 µM) | 0.451
30 | O=C(O[C@@H]1C[C@@H]2C[C@H]3C[C@H](C1)N2CC3=O)c1c[nH]c2ccccc12 [Dolasetron] (61.6555 µM) | 0.494
31 | Clc1ccc2c(c1)C(N1CCNCC1)=Nc1ccccc1O2 [Amoxapine] (63.737 µM) | 0.581
32 | Cc1ccc(-c2cc(C(F)(F)F)nn2-c2ccc(S(N)(=O)=O)cc2)cc1 [Celecoxib] (52.4412 µM) | 0.863
33 | O=C(O)COC(=O)Cc1ccccc1Nc1c(Cl)cccc1Cl [Aceclofenac] (56.4665 µM) | 0.489
34 | CC(=O)OCC1OC([S-])C(OC(C)=O)C(OC(C)=O)C1OC(C)=O.CC[PH+](CC)CC.[Au+] (stereo not given) [Auranofin] (29.4771 µM) | 0.709
35 | CC(C)C(=O)Nc1ccc([N+](=O)[O-])c(C(F)(F)F)c1 [Flutamide] (72.4068 µM) | 0.526
36 | CN1CCN(CCCN2c3ccccc3Sc3ccc(C(F)(F)F)cc32)CC1 [Trifluoperazine 2HCl] (41.632 µM) | 0.873
37 | CC(COc1ccccc1)N(CCCl)Cc1ccccc1 (stereo not given) [Phenoxybenzamine HCl] (58.7717 µM) | 0.514
38 | CC(=O)N1CCN(c2ccc(OCC3COC(Cn4ccnc4)(c4ccc(Cl)cc4Cl)O3)cc2)CC1 (stereo not given) [Ketoconazole] (37.6334 µM) | 0.747
39 | COc1ccc2[nH]c([S+]([O-])Cc3ncc(C)c(OC)c3C)nc2c1 (stereo not given) [Omeprazole] (57.9 µM) | 0.486
40 | CCCCN1CCCCC1C(=O)Nc1c(C)cccc1C (stereo not given) [Bupivacaine HCl] (69.3393 µM) | 0.447
